# Source: PubChem BioAssay (NCI)
# About 83,000 compounds went through this panel and 20% of them were active in at least one assay; those are over-represented in the sample as a whole.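 How to read the values: 0–100, growth inhibition (40 = 60% inhibited); 0, no net growth; -100 to 0, cell death (-40 = 40% of starting cells died; -100 = all dead).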 A number with no mark means an inactive call. Calls of active or inactive are those of the source. How the source made its calls: active means growth percent below 10; inactive means the rest.
# What was measured:
# Experiment in all cases: NCI-60 one-dose screen, 48 h (100 = growth as untreated, 0 = no growth, -100 = all killed)
# Conditions in all cases: 10 µM unless noted
# [1] = test system: SK-MEL-2 melanoma
# [2] = test system: EKVX NSCLC
# [3] = test system: SN12C renal
# [4] = test system: TK-10 renal
# [5] = test system: ACHN renal
# [6] = test system: CAKI-1 renal
# [7] = test system: A498 renal
# [8] = test system: CCRF-CEM leukemia
# [9] = test system: MOLT-4 leukemia
# [10] = test system: RPMI-8226 leukemia
# [11] = test system: OVCAR-8 ovarian
# [12] = test system: OVCAR-5 ovarian
# [13] = test system: OVCAR-4 ovarian
# [14] = test system: SK-OV-3 ovarian
# [15] = test system: IGROV1 ovarian
# [16] = test system: OVCAR-3 ovarian
# [17] = test system: HS 578T breast
# [18] = test system: NCI/ADR-RES ovarian
# [19] = test system: SR leukemia
Structure (SMILES),growth [1],growth [2],growth [3],growth [4],growth [5],growth [6],growth [7],growth [8],growth [9],growth [10],growth [11],growth [12],growth [13],growth [14],growth [15],growth [16],growth [17],growth [18],growth [19]
CC/C(=C(\c1ccccc1)c1ccc(OCCNC)cc1)c1ccccc1,-90.5% (active),-69.2% (active),-90.5% (active),-80.7% (active),-95% (active),-68.2% (active),-62.2% (active),0.764% (active),27.1%,-40.9% (active),-49.6% (active),-85.2% (active),-67.1% (active),-53.8% (active),-93% (active),-92.1% (active),-55.6% (active),-87.3% (active),–
O=C(O)c1ccc(=O)[nH]n1,116%,116%,94.3%,117%,98.8%,109%,105%,112%,89%,107%,103%,104%,113%,106%,137%,115%,111%,109%,–
O=[N+]([O-])c1cccc(-c2nc3sccn3c2-c2ccnc(NCCNS(=O)(=O)c3ccc(C(F)(F)F)cc3)n2)c1,26.9%,39.5%,33%,57.9%,22.5%,30.3%,36.6%,20.2%,18.2%,4.8% (active),26.1%,87.4%,31.2%,74%,27.1%,40.5%,66.4%,26.9%,39.2%
N#Cc1ccc(NC(=O)Nc2ccc(Cc3ccc(NC(=O)Nc4ccc(C#N)cc4)cc3)cc2)cc1,12.8%,14.5%,29.5%,48.1%,31.2%,48.5%,49.5%,17.4%,12.5%,-2.1% (active),38.7%,69.6%,15%,68.6%,29.6%,18.8%,47.9%,52.7%,–
C(=N\Nc1ccccn1)/c1ccccn1,48.9%,25.8%,36.5%,17.5%,14.1%,10.5%,22.4%,0.917% (active),18.8%,35.5%,13.6%,40.7%,10.6%,30.5%,10.7%,7.56% (active),62.8%,-9.79% (active),15.8%
CC(=O)Oc1ccc(Nc2c3ccccc3nc3ccccc23)cc1,-30.7% (active),24%,5.67% (active),3.64% (active),-31.7% (active),-32% (active),-37.2% (active),-8.66% (active),1.46% (active),-16.2% (active),-58.9% (active),18%,13.8%,3.92% (active),-11.8% (active),9.24% (active),25.1%,23.8%,–
Nc1cc2ccncc2c2ccccc12,45.5%,60.4%,52.7%,80.6%,36.4%,58.2%,67.5%,66.9%,50.2%,84.1%,57.6%,76.2%,82.4%,66.2%,58.7%,75.4%,116%,53.2%,0.467% (active)
Cc1cc2c(cc1C)NC1=C(N2)OC(c2c3ccccc3cc3ccccc23)C1=O (stereo unspecified),31%,22.2%,14.3%,107%,29%,42.5%,142%,20.5%,24.8%,30.6%,-27.4% (active),13.9%,75.5%,52%,17.4%,23.3%,32.5%,-41.7% (active),–
CCOC(=O)C(=Cc1ccccc1F)C(=O)OCC,98.4%,97.6%,86.9%,123%,92.7%,96.5%,131%,95.8%,–,93.1%,105%,106%,97%,106%,95.2%,95.2%,104%,100%,–
CN1Cc2c(cc(CN3CCCCC3)n2C)C(c2ccc(Br)cc2)C1 (stereo unspecified),114%,77.2%,84.8%,92.3%,98.1%,83.7%,98.1%,88.2%,92.5%,81.4%,96.9%,96.1%,86.6%,93.7%,96.3%,95.4%,76.3%,88.1%,–
N=c1c2ccccc2nc2n1CCCCC2,114%,103%,104%,123%,105%,95.1%,121%,92.9%,117%,105%,114%,96.1%,107%,112%,106%,116%,95.4%,105%,–
C[C@@H]1CC[C@@H]2[C@@H]1[C@H](OC(=O)/C=C/c1ccccc1)[C@]1(C3CCCCC3)C[C@@H](OC(=O)CO)[C@@]2(C)O1,92.3%,68.6%,16.6%,93.1%,14.8%,16.4%,-31.7% (active),62.8%,61.6%,44.9%,45.2%,96%,74.8%,81.4%,81.3%,75.1%,-22.4% (active),51.1%,–
COc1cc(/C=N/N(C)C)ccc1O,101%,105%,94.9%,94.5%,100%,102%,75.7%,94.5%,89.7%,92.4%,96.1%,106%,115%,97.1%,104%,109%,87.3%,107%,93%
C=CCSc1nnc(-c2ccc(C(C)(C)C)cc2)n1-c1cccc(C(F)(F)F)c1,46.7%,22.2%,29.4%,51.1%,36.3%,32.3%,84.7%,24.2%,21.8%,17.4%,32.1%,77.3%,44.4%,61.5%,54.5%,40.9%,45.5%,22.9%,–
CC(C)Oc1nc2c(c(=O)n(C)c(=O)n2C)n1C,107%,103%,108%,95.3%,101%,100%,106%,95.3%,94.4%,105%,103%,106%,115%,102%,102%,110%,116%,98.1%,104%
CCOC(=O)C12CCCC1=CC(=O)CC2 (stereo unspecified),89.9%,111%,110%,128%,106%,103%,110%,95.7%,94.6%,98.5%,96.5%,96.3%,112%,102%,103%,116%,98.2%,104%,–
Cc1ccc(-c2nc(/C=N/Nc3cc(C)nc4ccc(Cl)cc34)c(C)o2)cc1,95.1%,-41.2% (active),-81.2% (active),-54.8% (active),-100% (active),-63.6% (active),67.6%,-51.3% (active),-31.3% (active),-48.6% (active),-88.6% (active),-65.4% (active),-90.8% (active),96.3%,-69.7% (active),-80.8% (active),-42.8% (active),-37.7% (active),0.444% (active)
